Source: PubChem BioAssay (several laboratories)
Autofluor counter: counter-screen for toxin protease inhibitors: compound fluorescence. hit rate 3.1% among 360,000. AID 624483. fluorescence intensity (no concentration beside the values). compound autofluorescence counterscreen, microsphere flow cytometry; active compounds read high; in the data active means fluorescence intensity above about 16000; inconclusive means no clear call, values can overlap the other calls
Anthrax LF inh2: inhibitors of Bacillus anthracis lethal factor protease; P15917; multiplex microsphere protease cleavage assay, LF; inhibition, % at 10 µM; hit rate 0.12% among 360,000; further: plate controls were buffer without enzyme for full effect and enzyme alone for no effect
Target sequence (P15917 whole entry, looked up): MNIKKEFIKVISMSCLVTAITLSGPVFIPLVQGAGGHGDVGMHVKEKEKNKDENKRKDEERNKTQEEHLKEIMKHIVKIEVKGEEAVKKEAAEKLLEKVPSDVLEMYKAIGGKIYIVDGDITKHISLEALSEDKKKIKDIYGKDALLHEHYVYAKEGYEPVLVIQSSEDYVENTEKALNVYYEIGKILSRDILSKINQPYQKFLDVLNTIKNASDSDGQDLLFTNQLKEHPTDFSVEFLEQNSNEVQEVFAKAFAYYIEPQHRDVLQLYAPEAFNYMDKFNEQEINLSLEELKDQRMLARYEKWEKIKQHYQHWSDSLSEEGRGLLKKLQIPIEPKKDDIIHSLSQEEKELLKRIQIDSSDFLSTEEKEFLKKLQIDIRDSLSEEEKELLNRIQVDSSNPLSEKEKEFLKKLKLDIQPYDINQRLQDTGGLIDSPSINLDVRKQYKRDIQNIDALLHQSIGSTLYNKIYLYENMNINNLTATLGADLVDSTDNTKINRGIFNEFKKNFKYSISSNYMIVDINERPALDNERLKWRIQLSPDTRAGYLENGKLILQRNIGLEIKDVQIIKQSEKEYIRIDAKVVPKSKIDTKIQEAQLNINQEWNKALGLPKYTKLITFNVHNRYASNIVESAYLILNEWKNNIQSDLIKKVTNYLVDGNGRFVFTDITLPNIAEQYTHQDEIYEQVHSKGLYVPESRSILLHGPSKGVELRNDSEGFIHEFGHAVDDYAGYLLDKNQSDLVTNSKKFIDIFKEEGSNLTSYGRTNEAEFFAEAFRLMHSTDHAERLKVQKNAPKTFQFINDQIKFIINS
BoNT-F LC inh: inhibitors of Botulinum neurotoxin F light chain protease. Multiplex microsphere protease cleavage assay, flow cytometry. inhibition, % at 10 µM. hit rate 0.22% among 360,000. AID 588497; in the data active means inhibition above about 35%, passing the limit was not always enough; inconclusive means no clear call, values can overlap the other calls; further: plate controls were buffer without enzyme for full effect and enzyme alone for no effect
3CLpro inhibitor: SARS-CoV 3CLpro protease inhibition. AID 1706. hit rate 0.14% among 290,000. recombinant SARS-CoV 3CLpro, quenched FRET peptide cleavage. P0C6X7. inhibition, % at 6 µM; in the data active means inhibition above about 12%
BoNT-A LC inh2: blocks Botulinum neurotoxin A light chain protease | multiplex microsphere protease substrate cleavage, flow cytometry | inhibition, % at 10 µM | hit rate 0.17% among 360,000; further: plate controls were buffer without enzyme for full effect and enzyme alone for no effect
* hit, by the source's call; u = inconclusive; x = not tested or not shown; ! = a repeat was not active. Compounds with a hit are over-represented: about 3.5% of the library has one in this group of screens. Unless noted, no stated cut-off is given here; in the data, active means inhibition above about 30%; inconclusive means no clear call, values can overlap the other calls; inactive means below that.

SMILES | Autofluor counter | Anthrax LF inh2 | BoNT-F LC inh | 3CLpro inhibitor | BoNT-A LC inh2
COc1cccc(CCC(=O)N2CCC(n3nccc3NC(=O)C3CCOC3)CC2)c1 (centres undefined) | x | x | x | 4 | x
O=S(=O)(c1ccc(Cl)c(F)c1)N1CCC(c2nc(-c3ccncc3)no2)CC1 | 21243* | -4 | -3 | 1 | -3
O=C(O)C1CC=CCC1C(=O)N1CCN(c2nc(-c3ccccc3Cl)c3cc(Br)ccc3n2)CC1 (centres undefined) | 16567* | -8 | -56 | x | -3
Cc1c(CCC(=O)O)c(=O)n2c([nH]c3ccccc32)c1C#N | 20757* | -3 | 0 | 6 | 0
Cc1ccc2c(c1)N(CC(=O)NCCc1c[nH]c3ccccc13)C(=O)CO2 | 23441* | -3 | -2 | -5 | -2
COc1ccc(CNC2CCCCC2C)c(OC)c1 (centres undefined) | 22181* | -1 | 2 | -1 | 3
CC/C=C/C(=O)N1CC2(CC(c3cccc(NC(=O)c4ccccc4)c3)=NO2)C[C@@H]1C(N)=O (some centres undefined) | 3955 | 5 | -5 | 0 | 0
NNC(=O)c1ccc2[nH]c3c(c2c1)CCCC3 | 4272 | 2 | -3 | 4 | -1
COc1ccc(N2C(=O)CC(Nc3ccc(C)cc3)C2=O)cc1 (centres undefined) | 21164* | -5 | 1 | 5 | u
O=C(c1cc2cc(Cl)ccc2oc1=O)N1CCN(c2ccccn2)CC1 | 4351 | 0 | -21 | 3 | -7
CCc1ccccc1-n1c(-c2ccncc2)n[nH]c1=S | 22962* | -3 | -2 | -3 | -2
COc1cc(Br)c(C(C)NC(=O)c2ccccc2)cc1OC (centres undefined) | 21305* | -2 | -4 | 6 | -2
CCOc1ccc(C2=Nc3ccc(Br)cc3C(c3ccc(N4CCOCC4)cc3)=NN2)cc1 | 2161 | -1 | -6 | 1 | 0
OCCN1CCN(Cc2cccc(Oc3ccc(Cl)cc3)c2)CC1 | 20285* | -1 | 1 | 3 | 1
O=C(C1CCC(=O)N1Cc1ccc(F)cc1)N1CCC2(CC1)OCCO2 (centres undefined) | 2815 | -1 | 2 | 4 | 0
COC(=O)c1ccc(COc2nc(C)cc(C)c2C#N)o1 | 9660 | -2 | 4 | 3 | 0
CC1Cc2ccccc2N1C(=O)COC(=O)c1ccccc1NCCO (centres undefined) | 6754 | 0 | 0 | x | -4
Cc1ccc(C(=O)C[n+]2cccc3ccccc32)cc1 | 5828 | 16 | 53* | 2 | 11
CCOC(=O)C1CCCN(Cc2c(F)cccc2Cl)C1 (centres undefined) | 20111* | -1 | 1 | 0 | 1
O=C(C[n+]1cc(Br)cc(Br)c1)c1ccc(Cl)cc1 | 3666 | 5 | -11 | -4 | 8
Cc1ccc(Oc2nc(-c3ccccc3)ncc2S(=O)(=O)c2ccc(C)cc2)cc1 | 2374 | -3 | -19 | -1 | -1
Cc1cc(C(=O)c2ccc(Cl)cc2)c(NC(=O)CCl)s1 | 2498 | -2 | -2 | 6 | -1
O=C(CSc1nnc(-c2ccc(S(=O)(=O)N3CCCC3)cc2)n1CC1CCCO1)NC1CC1 (centres undefined) | 4834 | 4 | -4 | 6 | -1
CCOC(=O)N1CCN(C(=O)CSc2ccc(-c3cccc(OC)c3)nn2)CC1 | 3385 | 2 | 6 | 4 | 0
COc1ccc(Cl)cc1N(CC(=O)NC(C)(C)C)S(=O)(=O)c1ccc(C)c([N+](=O)[O-])c1 | 2277 | -2 | -2 | -2 | 0
SMILES | Autofluor counter | Anthrax LF inh2 | BoNT-F LC inh | 3CLpro inhibitor | BoNT-A LC inh2
C=CCn1c(SCc2c(C)noc2C)nc2sc3c(c2c1=O)CCCCC3 | 24051* | -1 | -6 | 0 | -2
COC(=O)Cc1cc(=O)n2c(nc3ccccc32)[nH]1 | 3970 | 1 | u | 1 | -3
CCCC(=O)Nc1ccccc1NC(=O)CCC | 4052 | -5 | 6 | -1 | 0
COc1ccc(C2/C(=C(\O)c3cccc(OC)c3)C(=O)C(=O)N2c2ccccn2)cc1 (centres undefined) | 23419* | -2 | -6 | 3 | u
FC(F)(F)c1nnc2c(Sc3ccccc3)nc3ccccc3n12 | 5577 | -5 | 2 | -8 | 1
CCOC(=O)C(C)Sc1cc(CS(=O)(=O)c2ccccc2)nc(-c2ccccc2)n1 (centres undefined) | 20917* | -3 | 6 | 2 | u
CCSc1nnc(NC(=O)C2CCN(S(=O)(=O)c3cc(C(F)(F)F)ccc3Cl)CC2)s1 | 7348 | -1 | 2 | 3 | 1
CCCCC(=O)Nc1ccc(N2CCN(C(=O)c3ccco3)CC2)cc1 | 4535 | -1 | 5 | -2 | -2
Cc1ccccc1Cc1c(C)nc2c(C(=O)NCc3ccco3)cnn2c1C | 17104* | -4 | -5 | 1 | -4
CC(=O)Nc1ccc(S(=O)(=O)N(c2cccnc2)S(=O)(=O)c2ccc(NC(C)=O)cc2)cc1 | 23675* | -1 | -6 | -5 | -2
CC1CN(CC(=O)Nc2nc3ccccc3s2)CC(C)O1 (centres undefined) | 3695 | 5 | -9 | -6 | -2
O=C(NC1CCCCC1)c1cccc2c1C(=O)c1ccc(N3CCCC3)cc1S2(=O)=O | 4029 | -2 | 5 | x | 2
CC(=O)c1ccc(OCCCC(=O)NC2=NCCS2)cc1 | 23568* | -3 | -7 | -2 | u
Cc1ccc(-n2nnc3c(=O)oc4ccccc4c32)cc1 | x | x | x | 2 | x
O=S(=O)(c1ccc(N2CCN(c3ccc(F)cc3)CC2)cc1)N1CCCC1 | 9751 | -4 | -6 | -2 | 0
CC1(C)C2([N+](=O)[O-])CN3CC1([N+](=O)[O-])CN(C2)C31CCCC1 | 17714* | -2 | -7 | 4 | u
CCn1c(SCC(=O)Nc2ccc(NC(=O)c3ccco3)c(OC)c2)nc2ccccc2c1=O | 20994* | -1 | -6 | -1 | -4
N/C(=N\OC(=O)c1ccc(F)cc1)c1ccccc1 | 22601* | -2 | -8 | -2 | -7
COCCNC(=O)NC1(C(F)(F)F)Oc2ccc(Cl)cc2O1 (centres undefined) | 10005 | 9 | 0 | -3 | 0
CCCC1=C(C(=O)OCC)C2(C(=O)Nc3ccccc32)C(C#N)=C(N)O1 (centres undefined) | 22790* | 0 | -1 | 2 | -1
O=C(Nc1nc(-c2ccccc2)ns1)c1cccs1 | 22042* | -1 | -6 | 6 | -5
COc1ccc(C)cc1NCc1cccc(OC)c1OC | 22091* | -3 | -2 | 0 | 1
COc1cccc(NC(=O)C2CCCC2)c1 | 4073 | -1 | 1 | x | 0
CCC(C(=O)N1CCN(c2ncccn2)CC1)c1ccccc1 (centres undefined) | 3842 | 2 | 6 | -6 | 1
COc1ccc(Cn2ccnc2)cc1[N+](=O)[O-] | 2583 | 0 | -6 | 6 | -1
SMILES | Autofluor counter | Anthrax LF inh2 | BoNT-F LC inh | 3CLpro inhibitor | BoNT-A LC inh2
CC12CN3CC(C)(CN(C1)C3c1ccc(Br)cc1)C2 (centres undefined) | 22475* | 0 | 2 | -3 | 1
CCN(CC)C(=O)c1ccccc1NC(=O)CN1C(=O)c2ccccc2S1(=O)=O | 5672 | -2 | 10 | 4 | 1
Cc1ccc(N(C)S(=O)(=O)c2ccc(C)cc2)cc1 | 24242* | 0 | -6 | 2 | -4
N/C(=N\OC(=O)CCCc1ccccc1)c1ccccn1 | 2186 | 0 | 2 | -2 | 0
COCCNC(=O)c1noc2c1CCc1cc(OC)ccc1-2 | 9948 | -1 | -1 | 4 | -1
Nc1nnnn1/N=C/c1ccccn1 | 21208* | -7 | 9 | -4 | 5
Cc1ccc(NC(=S)NCc2cccn2C)cc1 | 22735* | -3 | -6 | -1 | 1
COC(=O)c1ccc(Oc2cc(C)nc(Cl)n2)cc1 | 2117 | -1 | -2 | -2 | -1
